Targets with a hit are over-represented here; the source holds about 7,900 in all. About 0.6% of all pairs of compound and target were hits.
What follows are targets tested with NCC(=O)Nc1ccc(-n2nc(C(F)(F)F)cc2-c2ccc3c(ccc4ccccc43)c2)cc1 (assay: log2 fold change, soluble protein after heating vs DMSO (PISA); higher = thermal stabilisation; K562 cells, 10 uM, 30 min; active = over 0.2 and 3.5 SD of the protein, either way, in both replicates (recomputed)).
How it was run: (§1)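 K562 cells at 2×10^6 cells/mL were given 10 μM compound for 30 min. Aliquots then went through 3 min of heating across 48°C-58°C, were pooled, and were extracted in PBS with 0.5% NP-40 at 4°C, and the supernatant after 21,000xg for 90 min was quantified by TMTpro 16plex LC-MS/MS with channel sums equalised. Thermal stability relative to control samples, from duplicates, is given as log2 fold change.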
UniProt P08579, sequence (P08579 whole entry, looked up): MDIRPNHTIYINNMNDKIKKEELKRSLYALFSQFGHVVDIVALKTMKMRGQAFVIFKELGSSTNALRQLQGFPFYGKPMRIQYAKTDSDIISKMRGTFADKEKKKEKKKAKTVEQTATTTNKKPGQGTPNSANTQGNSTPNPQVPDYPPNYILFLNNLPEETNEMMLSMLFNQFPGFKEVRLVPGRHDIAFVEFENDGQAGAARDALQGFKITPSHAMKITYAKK
UniProt Q5VWP2, sequence (Q5VWP2 whole entry, looked up): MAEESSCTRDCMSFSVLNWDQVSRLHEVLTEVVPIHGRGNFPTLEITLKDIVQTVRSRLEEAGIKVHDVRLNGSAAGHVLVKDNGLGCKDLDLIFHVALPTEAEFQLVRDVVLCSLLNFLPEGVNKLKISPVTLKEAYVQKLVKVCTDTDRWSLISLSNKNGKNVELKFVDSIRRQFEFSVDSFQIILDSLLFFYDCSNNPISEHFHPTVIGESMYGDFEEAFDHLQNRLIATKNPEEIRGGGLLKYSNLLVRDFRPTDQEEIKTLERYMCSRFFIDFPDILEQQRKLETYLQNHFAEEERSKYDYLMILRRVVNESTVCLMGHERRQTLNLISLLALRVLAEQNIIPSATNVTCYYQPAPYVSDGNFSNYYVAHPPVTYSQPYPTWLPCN
UniProt Q9NRS6, sequence (Q9NRS6 whole entry, looked up): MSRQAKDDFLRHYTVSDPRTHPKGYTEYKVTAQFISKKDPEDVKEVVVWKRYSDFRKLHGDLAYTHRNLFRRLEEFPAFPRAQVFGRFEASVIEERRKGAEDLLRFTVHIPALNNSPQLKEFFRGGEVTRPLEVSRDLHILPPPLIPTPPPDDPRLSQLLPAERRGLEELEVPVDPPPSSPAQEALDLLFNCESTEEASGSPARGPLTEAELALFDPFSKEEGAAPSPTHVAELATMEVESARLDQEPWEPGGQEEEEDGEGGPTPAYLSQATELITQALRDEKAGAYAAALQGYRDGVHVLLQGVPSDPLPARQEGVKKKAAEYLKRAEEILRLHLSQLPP
UniProt Q6ZRS2, sequence (Q6ZRS2 whole entry, looked up): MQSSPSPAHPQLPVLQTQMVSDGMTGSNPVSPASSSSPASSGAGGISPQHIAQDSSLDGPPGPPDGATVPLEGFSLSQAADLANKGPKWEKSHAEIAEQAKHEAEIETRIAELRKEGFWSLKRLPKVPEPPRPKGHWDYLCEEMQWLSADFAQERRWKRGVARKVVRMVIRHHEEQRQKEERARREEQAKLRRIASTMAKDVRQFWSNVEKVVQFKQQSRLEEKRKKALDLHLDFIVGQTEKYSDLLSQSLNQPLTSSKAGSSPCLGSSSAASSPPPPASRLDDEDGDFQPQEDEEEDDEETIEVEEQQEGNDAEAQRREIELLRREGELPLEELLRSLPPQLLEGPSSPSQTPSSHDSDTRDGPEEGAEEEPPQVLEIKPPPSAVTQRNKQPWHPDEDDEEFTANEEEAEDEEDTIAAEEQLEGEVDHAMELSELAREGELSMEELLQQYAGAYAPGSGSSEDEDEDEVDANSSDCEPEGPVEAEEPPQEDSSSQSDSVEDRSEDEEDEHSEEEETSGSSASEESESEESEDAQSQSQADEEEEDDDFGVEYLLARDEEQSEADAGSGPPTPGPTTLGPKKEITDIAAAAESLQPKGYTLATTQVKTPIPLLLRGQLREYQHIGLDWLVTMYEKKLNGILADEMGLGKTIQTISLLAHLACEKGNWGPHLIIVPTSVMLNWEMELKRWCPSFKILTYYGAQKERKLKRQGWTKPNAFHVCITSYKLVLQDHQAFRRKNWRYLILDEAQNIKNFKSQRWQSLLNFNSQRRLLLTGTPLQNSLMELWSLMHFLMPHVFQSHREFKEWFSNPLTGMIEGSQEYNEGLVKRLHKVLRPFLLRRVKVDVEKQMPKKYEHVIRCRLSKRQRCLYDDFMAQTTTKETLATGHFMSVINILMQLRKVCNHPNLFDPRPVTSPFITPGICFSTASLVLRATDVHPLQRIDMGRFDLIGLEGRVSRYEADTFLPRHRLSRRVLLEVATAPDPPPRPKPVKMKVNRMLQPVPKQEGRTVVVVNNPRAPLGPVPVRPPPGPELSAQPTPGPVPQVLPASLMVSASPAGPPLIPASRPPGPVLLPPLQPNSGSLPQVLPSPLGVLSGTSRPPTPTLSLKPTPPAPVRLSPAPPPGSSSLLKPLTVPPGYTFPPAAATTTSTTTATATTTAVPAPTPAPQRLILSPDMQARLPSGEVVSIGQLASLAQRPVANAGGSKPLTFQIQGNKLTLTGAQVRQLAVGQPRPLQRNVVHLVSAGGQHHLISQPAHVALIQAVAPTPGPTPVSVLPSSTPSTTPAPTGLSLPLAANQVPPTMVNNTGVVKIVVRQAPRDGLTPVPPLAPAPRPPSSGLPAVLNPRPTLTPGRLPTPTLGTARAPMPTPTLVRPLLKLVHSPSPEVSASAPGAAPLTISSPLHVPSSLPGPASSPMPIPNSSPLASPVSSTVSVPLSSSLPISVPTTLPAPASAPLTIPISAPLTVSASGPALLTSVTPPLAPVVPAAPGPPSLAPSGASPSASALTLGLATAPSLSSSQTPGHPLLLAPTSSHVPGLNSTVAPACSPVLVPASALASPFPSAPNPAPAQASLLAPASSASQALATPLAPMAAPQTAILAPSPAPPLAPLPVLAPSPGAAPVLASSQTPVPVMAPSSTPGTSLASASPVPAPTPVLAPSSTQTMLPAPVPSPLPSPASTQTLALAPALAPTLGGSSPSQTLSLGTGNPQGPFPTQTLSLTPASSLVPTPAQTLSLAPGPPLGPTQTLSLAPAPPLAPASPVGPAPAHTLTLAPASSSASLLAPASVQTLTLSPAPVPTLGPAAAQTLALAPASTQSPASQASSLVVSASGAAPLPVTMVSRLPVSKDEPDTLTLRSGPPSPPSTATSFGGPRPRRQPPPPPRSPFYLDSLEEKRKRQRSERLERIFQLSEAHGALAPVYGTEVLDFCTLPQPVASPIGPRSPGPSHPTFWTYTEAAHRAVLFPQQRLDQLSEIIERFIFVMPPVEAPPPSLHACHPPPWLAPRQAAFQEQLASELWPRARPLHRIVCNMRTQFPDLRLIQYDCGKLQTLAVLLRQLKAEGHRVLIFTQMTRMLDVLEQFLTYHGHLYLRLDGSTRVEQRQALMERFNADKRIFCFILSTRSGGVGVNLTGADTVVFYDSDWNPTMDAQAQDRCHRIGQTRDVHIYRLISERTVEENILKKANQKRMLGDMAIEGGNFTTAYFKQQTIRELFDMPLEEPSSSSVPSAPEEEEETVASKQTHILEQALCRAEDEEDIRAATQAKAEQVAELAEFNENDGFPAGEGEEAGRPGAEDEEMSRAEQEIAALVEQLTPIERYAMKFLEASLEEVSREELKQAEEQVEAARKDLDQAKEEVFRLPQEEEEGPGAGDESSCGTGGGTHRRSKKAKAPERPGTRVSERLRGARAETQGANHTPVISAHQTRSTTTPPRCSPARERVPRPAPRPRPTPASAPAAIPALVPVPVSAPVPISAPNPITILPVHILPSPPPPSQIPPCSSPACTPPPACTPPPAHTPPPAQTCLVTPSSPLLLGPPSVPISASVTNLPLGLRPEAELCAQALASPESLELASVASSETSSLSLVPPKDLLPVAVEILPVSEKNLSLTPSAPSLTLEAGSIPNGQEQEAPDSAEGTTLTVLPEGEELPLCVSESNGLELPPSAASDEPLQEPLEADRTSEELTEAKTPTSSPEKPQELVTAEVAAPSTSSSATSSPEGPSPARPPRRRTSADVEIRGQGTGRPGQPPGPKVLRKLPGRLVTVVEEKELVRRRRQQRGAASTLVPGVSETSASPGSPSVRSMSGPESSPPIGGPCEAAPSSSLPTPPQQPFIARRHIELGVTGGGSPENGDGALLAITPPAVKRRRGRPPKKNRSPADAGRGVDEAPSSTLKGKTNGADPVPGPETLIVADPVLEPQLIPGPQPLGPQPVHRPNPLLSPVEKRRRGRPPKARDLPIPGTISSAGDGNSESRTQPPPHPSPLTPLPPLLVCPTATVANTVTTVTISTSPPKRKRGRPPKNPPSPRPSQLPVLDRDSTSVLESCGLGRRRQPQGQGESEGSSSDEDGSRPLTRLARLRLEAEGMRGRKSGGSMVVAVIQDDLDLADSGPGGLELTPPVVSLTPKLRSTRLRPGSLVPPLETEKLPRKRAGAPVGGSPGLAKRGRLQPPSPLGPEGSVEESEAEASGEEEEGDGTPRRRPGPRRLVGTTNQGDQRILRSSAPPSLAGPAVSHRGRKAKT
UniProt O43815, sequence (O43815 whole entry, looked up): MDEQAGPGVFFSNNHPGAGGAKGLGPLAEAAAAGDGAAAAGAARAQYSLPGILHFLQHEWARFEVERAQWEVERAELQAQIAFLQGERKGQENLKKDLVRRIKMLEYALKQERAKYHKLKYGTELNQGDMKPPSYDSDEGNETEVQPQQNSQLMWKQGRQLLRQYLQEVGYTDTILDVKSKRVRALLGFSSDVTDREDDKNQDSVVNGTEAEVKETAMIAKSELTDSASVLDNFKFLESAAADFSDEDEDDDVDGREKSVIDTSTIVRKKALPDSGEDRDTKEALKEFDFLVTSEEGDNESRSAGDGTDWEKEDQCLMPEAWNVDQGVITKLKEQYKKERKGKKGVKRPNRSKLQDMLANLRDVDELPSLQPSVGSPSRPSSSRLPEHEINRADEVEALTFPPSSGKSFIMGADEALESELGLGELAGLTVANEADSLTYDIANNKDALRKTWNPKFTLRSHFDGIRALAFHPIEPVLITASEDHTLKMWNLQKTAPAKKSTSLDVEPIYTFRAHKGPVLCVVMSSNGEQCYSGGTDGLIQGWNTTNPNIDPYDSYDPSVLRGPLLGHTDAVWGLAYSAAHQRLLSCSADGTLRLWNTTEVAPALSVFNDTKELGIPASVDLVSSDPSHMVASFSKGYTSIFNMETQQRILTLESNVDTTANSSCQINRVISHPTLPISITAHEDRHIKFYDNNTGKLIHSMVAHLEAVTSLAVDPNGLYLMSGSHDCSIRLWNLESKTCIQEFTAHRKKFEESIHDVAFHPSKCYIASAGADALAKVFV
UniProt Q9BYN0, sequence (Q9BYN0 whole entry, looked up): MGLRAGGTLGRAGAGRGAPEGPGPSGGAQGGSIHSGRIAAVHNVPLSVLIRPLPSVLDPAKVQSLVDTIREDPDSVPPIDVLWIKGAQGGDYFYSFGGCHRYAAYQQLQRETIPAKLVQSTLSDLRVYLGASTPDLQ
With SMG1 (UniProt Q96Q15) the log2 fold change was -0.073 (inactive). With SRCAP (UniProt Q6ZRS2) the log2 fold change was -0.041 (inactive). With SNRPB2 (UniProt P08579) the log2 fold change was 0.038 (inactive). For STARD3 (UniProt Q14849), the log2 fold change was -0.073 (inactive). For SNX15 (UniProt Q9NRS6), the log2 fold change was -0.133 (inactive). For TIAL1 isoform 2 (UniProt Q01085), the log2 fold change was -0.048 (inactive). For TENT5C (UniProt Q5VWP2), the log2 fold change was -0.32 (inactive). SLC39A11 (UniProt Q8N1S5) was tested, and the log2 fold change was 0.024 (inactive). In the case of TFB2M (UniProt Q9H5Q4), the log2 fold change is reported as -0.066 (inactive). For SYNE1 (UniProt Q8NF91), the log2 fold change was 0.04 (inactive). For STRN (UniProt O43815), the log2 fold change was 0.019 (inactive). For SYNE2 isoform 2 (UniProt Q8WXH0), the log2 fold change was -0.134 (inactive). SNX12 isoform 1 (UniProt Q9UMY4) was tested, and the log2 fold change was 0.019 (inactive).

The targets below were run with Nc1ccccc1NC(=O)c1ccc(CNC(=O)OCc2cccnc2)cc1 [entinostat] in the same assay as above.
How it was run: as §1
With SMAP (UniProt O00193) the log2 fold change was 0.016 (inactive). With TGFBR1 isoform 2 (UniProt P36897) the log2 fold change was 0.093 (inactive). In the case of SLC7A6OS (UniProt Q96CW6), the log2 fold change is reported as -0.043 (inactive). For TK1 (UniProt P04183), the log2 fold change was -0.068 (inactive). In the case of TACC2 (UniProt O95359), the log2 fold change is reported as 0.035 (inactive). With TATDN2 (UniProt Q93075) the log2 fold change was 0.009 (inactive). For STK11IP (UniProt Q8N1F8), the log2 fold change was 0.046 (inactive). In the case of SRXN1 (UniProt Q9BYN0), the log2 fold change is reported as -0.053 (inactive). SSRP1 (UniProt Q08945) was tested, and the log2 fold change was 0.007 (inactive). With STK38L (UniProt Q9Y2H1) the log2 fold change was 0.109 (inactive). With TAF9 (UniProt Q16594) the log2 fold change was -0.567 (active). With SP1 (UniProt P08047) the log2 fold change was -0.005 (inactive). In the case of SRPRB (UniProt Q9Y5M8), the log2 fold change is reported as 0.045 (inactive). SLC38A7 (UniProt Q9NVC3) was tested, and the log2 fold change was -0.066 (inactive). With SP100 isoform 4 (UniProt P23497) the log2 fold change was 0.007 (inactive). TK1 (UniProt K7ERV3) was tested, and the log2 fold change was -0.071 (inactive). In the case of SMARCA4 (UniProt P51532), the log2 fold change is reported as 0.012 (inactive). In the case of SLC44A2 isoform 2 (UniProt Q8IWA5), the log2 fold change is reported as -0.06 (inactive). TBC1D20 isoform 3 (UniProt Q96BZ9) was tested, and the log2 fold change was 0.026 (inactive). For SRSF6 (UniProt Q13247), the log2 fold change was -0.082 (inactive). In the case of SRC isoform 2 (UniProt P12931), the log2 fold change is reported as 0.12 (inactive). SMG1 (UniProt Q96Q15) was tested, and the log2 fold change was -0.097 (inactive). SRCAP (UniProt Q6ZRS2) was tested, and the log2 fold change was 0.077 (inactive). With SNRPB2 (UniProt P08579) the log2 fold change was -0.016 (inactive). With STARD3 (UniProt Q14849) the log2 fold change was 0.004 (inactive). For SNX15 (UniProt Q9NRS6), the log2 fold change was 0.061 (inactive). TIAL1 isoform 2 (UniProt Q01085) was tested, and the log2 fold change was -0.005 (inactive). For TENT5C (UniProt Q5VWP2), the log2 fold change was 0.035 (inactive). For SLC39A11 (UniProt Q8N1S5), the log2 fold change was -0.016 (inactive). For TFB2M (UniProt Q9H5Q4), the log2 fold change was 0.054 (inactive). With SSBP4 (UniProt Q9BWG4) the log2 fold change was -0.084 (inactive). For SYNE1 (UniProt Q8NF91), the log2 fold change was -0.027 (inactive). With SRFBP1 (UniProt Q8NEF9) the log2 fold change was -0.071 (inactive). With STRN (UniProt O43815) the log2 fold change was -0.008 (inactive). With SYNE2 isoform 2 (UniProt Q8WXH0) the log2 fold change was -0.125 (inactive). SNX12 isoform 1 (UniProt Q9UMY4) was tested, and the log2 fold change was 0.046 (inactive).

Each target was assayed with O=C(CCCCCCC(=O)Nc1ccccc1)NO [vorinostat] in the same assay as above.
How it was run: as §1
In the case of SMAP (UniProt O00193), the log2 fold change is reported as -0.047 (inactive). TGFBR1 isoform 2 (UniProt P36897) was tested, and the log2 fold change was -0.083 (inactive). SLC7A6OS (UniProt Q96CW6) was tested, and the log2 fold change was 0.056 (inactive). With TK1 (UniProt P04183) the log2 fold change was -0.007 (inactive). With TACC2 (UniProt O95359) the log2 fold change was -0.033 (inactive). With TEX30 (UniProt Q5JUR7) the log2 fold change was 0.121 (inactive). TATDN2 (UniProt Q93075) was tested, and the log2 fold change was 0.004 (inactive). For STK11IP (UniProt Q8N1F8), the log2 fold change was -0.184 (inactive). For SRXN1 (UniProt Q9BYN0), the log2 fold change was -0.24 (inactive). SSRP1 (UniProt Q08945) was tested, and the log2 fold change was 0.059 (inactive). With STK38L (UniProt Q9Y2H1) the log2 fold change was 0.02 (inactive). In the case of TAF9 (UniProt Q16594), the log2 fold change is reported as 0.002 (inactive). SP1 (UniProt P08047) was tested, and the log2 fold change was 0.052 (inactive). With SRPRB (UniProt Q9Y5M8) the log2 fold change was 0.029 (inactive). With SLC38A7 (UniProt Q9NVC3) the log2 fold change was 0.11 (inactive). For SP100 isoform 4 (UniProt P23497), the log2 fold change was -0.046 (inactive). With TK1 (UniProt K7ERV3) the log2 fold change was -0.003 (inactive). For SMARCA4 (UniProt P51532), the log2 fold change was 0.038 (inactive). SLC44A2 isoform 2 (UniProt Q8IWA5) was tested, and the log2 fold change was -0.006 (inactive). In the case of TBC1D20 isoform 3 (UniProt Q96BZ9), the log2 fold change is reported as 0.033 (inactive). For SRSF6 (UniProt Q13247), the log2 fold change was 0.084 (inactive). In the case of SPIRE1 (UniProt Q08AE8), the log2 fold change is reported as -0.035 (inactive). With SRC isoform 2 (UniProt P12931) the log2 fold change was 0.079 (inactive). In the case of SMG1 (UniProt Q96Q15), the log2 fold change is reported as -0.012 (inactive). SRCAP (UniProt Q6ZRS2) was tested, and the log2 fold change was -0.039 (inactive). For SNRPB2 (UniProt P08579), the log2 fold change was -0.027 (inactive). With STARD3 (UniProt Q14849) the log2 fold change was -0.021 (inactive). With SNX15 (UniProt Q9NRS6) the log2 fold change was 0.436 (active). With TIAL1 isoform 2 (UniProt Q01085) the log2 fold change was 0.025 (inactive). TENT5C (UniProt Q5VWP2) was tested, and the log2 fold change was -0.104 (inactive). For SLC39A11 (UniProt Q8N1S5), the log2 fold change was -0.063 (inactive). In the case of TFB2M (UniProt Q9H5Q4), the log2 fold change is reported as 0.027 (inactive). With SSBP4 (UniProt Q9BWG4) the log2 fold change was -0.107 (inactive). In the case of SYNE1 (UniProt Q8NF91), the log2 fold change is reported as 0.114 (inactive). For SRFBP1 (UniProt Q8NEF9), the log2 fold change was 0.009 (inactive). In the case of STRN (UniProt O43815), the log2 fold change is reported as 0.024 (inactive). With SYNE2 isoform 2 (UniProt Q8WXH0) the log2 fold change was 0.072 (inactive). With SNX12 isoform 1 (UniProt Q9UMY4) the log2 fold change was 0.035 (inactive).
